Over roughly 16,000 sequences, “rpm ratio (pull-down/input)” has its median near 0.94; the highest 2% begin near 1.7. For the sample, the highest values were picked, then their nearest neighbours and some sequences at random.

The target in this assay is T1, MBP-FoxP1dN (Mus musculus, UniProt P58462 326-579).
T1 sequence: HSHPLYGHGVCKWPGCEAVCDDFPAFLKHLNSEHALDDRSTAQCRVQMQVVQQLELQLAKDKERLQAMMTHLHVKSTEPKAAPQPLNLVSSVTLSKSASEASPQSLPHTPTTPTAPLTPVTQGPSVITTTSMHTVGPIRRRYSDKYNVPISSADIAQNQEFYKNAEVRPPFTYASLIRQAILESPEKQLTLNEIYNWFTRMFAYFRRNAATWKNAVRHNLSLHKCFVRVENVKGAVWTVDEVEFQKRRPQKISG
Description: PD-seq (MBP pull-down with sequencing); 20 mM Tris-HCl pH 7.5, 100 mM NaCl, 1.5 mM MgCl2, 0.4 uM protein, 0.1 uM dsDNA library, 30 min, room temperature, amylose pull-down; high values mean tight binding. As to conditions: protein: recombinant; tags: His6-MBP; chain copies: 2; dsDNA, one strand shown. A digest of the protocol: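 A degenerate double-stranded DNA library, filled in with Klenow, was added at 0.1 µM to 0.4 µM His6-MBP-tagged mouse FoxP3 or FoxP1 fragment lacking the N-terminus, expressed in E. coli. Incubation lasted 30 min at room temperature in Tris pH 7.5 buffer with NaCl and MgCl2, after which complexes were collected on amylose resin, washed three times, digested with proteinase K to free the DNA, barcoded by PCR and sequenced by Illumina. Binding is the pooled-replicate reads-per-million enrichment of pull-down over input.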
With “GATGATTGTTCTCCCAGCTGATGAATTACATGGATCGAGTAAACAAATTTTCCTAATCTTTCTGTTCAAGCGCCATCTAC”, the binding signal is 1 RPM ratio (pull-down/input). In the case of “GATGATTGTTCTCCCAGCTGATGAATTCCTAATCTCGAGTAAACAAATTTTCCTAATCTTTCTGTTCAAGCGCCATCTAC” it was 0.834 RPM ratio (pull-down/input); in that of “GATGATTGTTCTCCCAGCTGATGAATTTGGGGTGTCGAGTAAACAAATTTTCCTAATCTTTCTGTTCAAGCGCCATCTAC”, 0.832 RPM ratio (pull-down/input); in that of “GATGATTGTTCTCCCAGCTGATGAATTTCCGTCGTCGAGTAAACAAATTTTCCTAATCTTTCTGTTCAAGCGCCATCTAC”, 0.841 RPM ratio (pull-down/input).

Regarding “GATGATTGTTCTCCCAGCTGATGAATTATTGTTATCGAGTAAACAAATTTTCCTAATCTTTCTGTTCAAGCGCCATCTAC”, the binding signal is 2.83 RPM ratio (pull-down/input). Then “GATGATTGTTCTCCCAGCTGATGAATTCTCTCGCTCGAGTAAACAAATTTTCCTAATCTTTCTGTTCAAGCGCCATCTAC”, with 0.825 RPM ratio (pull-down/input). In the case of “GATGATTGTTCTCCCAGCTGATGAATTGTAGTGCTCGAGTAAACAAATTTTCCTAATCTTTCTGTTCAAGCGCCATCTAC” it was 1.04 RPM ratio (pull-down/input); in that of “GATGATTGTTCTCCCAGCTGATGAATTTGTATTATCGAGTAAACAAATTTTCCTAATCTTTCTGTTCAAGCGCCATCTAC”, 2.13 RPM ratio (pull-down/input); in that of “GATGATTGTTCTCCCAGCTGATGAATTGTTGTTATCGAGTAAACAAATTTTCCTAATCTTTCTGTTCAAGCGCCATCTAC”, 2.91 RPM ratio (pull-down/input). Then “GATGATTGTTCTCCCAGCTGATGAATTTGAACTTTCGAGTAAACAAATTTTCCTAATCTTTCTGTTCAAGCGCCATCTAC”, with 0.845 RPM ratio (pull-down/input); and “GATGATTGTTCTCCCAGCTGATGAATTTTATTACTCGAGTAAACAAATTTTCCTAATCTTTCTGTTCAAGCGCCATCTAC”, with 1.01 RPM ratio (pull-down/input). Take “GATGATTGTTCTCCCAGCTGATGAATTACTACCATCGAGTAAACAAATTTTCCTAATCTTTCTGTTCAAGCGCCATCTAC”: the binding signal was 1.13 RPM ratio (pull-down/input). Then “GATGATTGTTCTCCCAGCTGATGAATTACTAAAATCGAGTAAACAAATTTTCCTAATCTTTCTGTTCAAGCGCCATCTAC”, with 1.34 RPM ratio (pull-down/input); and “GATGATTGTTCTCCCAGCTGATGAATTATTTGTCTCGAGTAAACAAATTTTCCTAATCTTTCTGTTCAAGCGCCATCTAC”, with 1.66 RPM ratio (pull-down/input); and “GATGATTGTTCTCCCAGCTGATGAATTATGTGTTTCGAGTAAACAAATTTTCCTAATCTTTCTGTTCAAGCGCCATCTAC”, with 1.51 RPM ratio (pull-down/input). For the sequence “GATGATTGTTCTCCCAGCTGATGAATTTATCTCCTCGAGTAAACAAATTTTCCTAATCTTTCTGTTCAAGCGCCATCTAC”, the binding signal was 1.08 RPM ratio (pull-down/input). Then “GATGATTGTTCTCCCAGCTGATGAATTACACAGTTCGAGTAAACAAATTTTCCTAATCTTTCTGTTCAAGCGCCATCTAC”, with 1.18 RPM ratio (pull-down/input).

In the case of “GATGATTGTTCTCCCAGCTGATGAATTGCTGCTGTCGAGTAAACAAATTTTCCTAATCTTTCTGTTCAAGCGCCATCTAC”, the binding signal is 1.29 RPM ratio (pull-down/input). Then “GATGATTGTTCTCCCAGCTGATGAATTGGTCTGGTCGAGTAAACAAATTTTCCTAATCTTTCTGTTCAAGCGCCATCTAC”, with 0.807 RPM ratio (pull-down/input); and “GATGATTGTTCTCCCAGCTGATGAATTACAATTATCGAGTAAACAAATTTTCCTAATCTTTCTGTTCAAGCGCCATCTAC”, with 1.51 RPM ratio (pull-down/input); and “GATGATTGTTCTCCCAGCTGATGAATTATGTAATTCGAGTAAACAAATTTTCCTAATCTTTCTGTTCAAGCGCCATCTAC”, with 1.31 RPM ratio (pull-down/input). As for “GATGATTGTTCTCCCAGCTGATGAATTGACACAATCGAGTAAACAAATTTTCCTAATCTTTCTGTTCAAGCGCCATCTAC”, the binding signal was 1.75 RPM ratio (pull-down/input). In the case of “GATGATTGTTCTCCCAGCTGATGAATTGAGATTTTCGAGTAAACAAATTTTCCTAATCTTTCTGTTCAAGCGCCATCTAC” it was 0.923 RPM ratio (pull-down/input). With “GATGATTGTTCTCCCAGCTGATGAATTGTTATCCTCGAGTAAACAAATTTTCCTAATCTTTCTGTTCAAGCGCCATCTAC”, the binding signal was 1.55 RPM ratio (pull-down/input).

Consider “GATGATTGTTCTCCCAGCTGATGAATTCACGGGTTCGAGTAAACAAATTTTCCTAATCTTTCTGTTCAAGCGCCATCTAC”, for which the binding signal is 0.766 RPM ratio (pull-down/input). In the case of “GATGATTGTTCTCCCAGCTGATGAATTATTATGTTCGAGTAAACAAATTTTCCTAATCTTTCTGTTCAAGCGCCATCTAC” it was 1.69 RPM ratio (pull-down/input); in that of “GATGATTGTTCTCCCAGCTGATGAATTTTCTGTATCGAGTAAACAAATTTTCCTAATCTTTCTGTTCAAGCGCCATCTAC”, 1.08 RPM ratio (pull-down/input). Then “GATGATTGTTCTCCCAGCTGATGAATTGGCCTTCTCGAGTAAACAAATTTTCCTAATCTTTCTGTTCAAGCGCCATCTAC”, with 0.772 RPM ratio (pull-down/input).

On to “GATGATTGTTCTCCCAGCTGATGAATTATCTTTATCGAGTAAACAAATTTTCCTAATCTTTCTGTTCAAGCGCCATCTAC”, for which the binding signal is 1.09 RPM ratio (pull-down/input). Take “GATGATTGTTCTCCCAGCTGATGAATTACACAGATCGAGTAAACAAATTTTCCTAATCTTTCTGTTCAAGCGCCATCTAC”: the binding signal was 1.18 RPM ratio (pull-down/input). Then “GATGATTGTTCTCCCAGCTGATGAATTTATGATATCGAGTAAACAAATTTTCCTAATCTTTCTGTTCAAGCGCCATCTAC”, with 1.33 RPM ratio (pull-down/input).

On to “GATGATTGTTCTCCCAGCTGATGAATTTTTGACATCGAGTAAACAAATTTTCCTAATCTTTCTGTTCAAGCGCCATCTAC”, for which the binding signal is 1.09 RPM ratio (pull-down/input). Then “GATGATTGTTCTCCCAGCTGATGAATTTCTGTTTTCGAGTAAACAAATTTTCCTAATCTTTCTGTTCAAGCGCCATCTAC”, with 2.32 RPM ratio (pull-down/input); and “GATGATTGTTCTCCCAGCTGATGAATTTGTTGGTTCGAGTAAACAAATTTTCCTAATCTTTCTGTTCAAGCGCCATCTAC”, with 2.02 RPM ratio (pull-down/input); and “GATGATTGTTCTCCCAGCTGATGAATTCTTTGTTTCGAGTAAACAAATTTTCCTAATCTTTCTGTTCAAGCGCCATCTAC”, with 1.23 RPM ratio (pull-down/input).

Values taken from publication PMC12820563, “FoxP3 forms a head-to-head dimer in vivo and stabilizes its multimerization on adjacent microsatellites”.
